Source: PubChem BioAssay
Only some compounds are listed: those with a hit (about 18% of all), similar ones and a draw of the others.
VDR inhibitor = blocks the human vitamin D receptor | VDR-SRC2-3 peptide fluorescence polarization, 2 h | AID 504847 | Potency, µM, without a hit: max response, negative = inhibition, actives largely listed as inhibitors | P11473 | 400,000 compounds, 0.93% hits
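Two reagent solutions held at 4 deg C in the dark were dispensed, compounds pinned at 23 nl, and the mixture incubated 2 h at room temperature. Read-out: fluorescence polarization of VDR–SRC2-3 peptide binding.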
TDP1 inh = inhibitors of human tyrosyl-DNA phosphodiesterase TDP1; Q9NUW8; recombinant TDP1, AlphaScreen DNA substrate cleavage; Potency, µM (highest dose often 130 µM), for the others: at the highest dose activity change, negative = inhibition, actives largely listed as inhibitors; 350,000 compounds, 0.28% hits; AID 485290; also: nearly all actives have a fitted effect of over 40% in size
Target sequence (Q9NUW8 whole entry, looked up): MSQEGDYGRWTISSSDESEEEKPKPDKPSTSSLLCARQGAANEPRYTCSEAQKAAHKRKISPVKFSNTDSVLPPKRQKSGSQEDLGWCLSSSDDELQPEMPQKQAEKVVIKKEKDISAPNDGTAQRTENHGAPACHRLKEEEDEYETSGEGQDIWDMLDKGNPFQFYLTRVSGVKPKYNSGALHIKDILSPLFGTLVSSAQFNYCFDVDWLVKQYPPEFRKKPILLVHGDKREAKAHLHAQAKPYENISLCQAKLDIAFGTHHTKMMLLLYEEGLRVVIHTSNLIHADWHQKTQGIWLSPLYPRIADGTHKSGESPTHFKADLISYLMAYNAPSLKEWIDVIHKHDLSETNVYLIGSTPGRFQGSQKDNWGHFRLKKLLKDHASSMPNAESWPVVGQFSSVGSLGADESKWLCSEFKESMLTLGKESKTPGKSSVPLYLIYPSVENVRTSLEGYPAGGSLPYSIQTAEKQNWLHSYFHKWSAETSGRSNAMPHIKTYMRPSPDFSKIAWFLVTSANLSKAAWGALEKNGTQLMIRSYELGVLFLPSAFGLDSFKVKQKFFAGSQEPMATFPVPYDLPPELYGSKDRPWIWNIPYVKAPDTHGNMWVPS
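E. coli-derived human Tdp1, 1 nM final. Cpd preinc 15 min RT; substrate 15 nM final, 5 min RT; AS bead mix 10 ug/ml final, 10 min RT. Signal loss = tyrosine-FITC cleavage. No-enzyme wells = max signal.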
DT40 TDP1 no CPT = qHTS for Inhibitors of human tyrosyl-DNA phosphodiesterase 1 (TDP1): qHTS in cells in absence of CPT. 420,000 compounds, 15% hits. DT40 Tdp1-/- hTDP1 cells, no CPT, ATP luminescence, 48 h. Potency, µM (titrated, usually from 46.2 µM), inactives show at the highest dose activity change, negative = growth inhibition, actives largely listed as inhibitors. AID 686978, 2013; also: nearly all actives have a fitted effect of over 55% in size
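No-CPT arm: Tdp1-/-;hTDP1 DT40 cells (400/well) plus compounds, incubated ≥48 hr at 37 °C. Readout CellTiter-Glo luminescence.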
KAT2A inh = blocks human GCN5L2 histone acetyltransferase. GCN5L2 HAT assay, ThioGlo1 CoA-SH fluorescence. Potency, µM (titrated, usually from 58.9 µM), without a hit: at the top dose activity change, negative = inhibition, usual class: inhibitors. Q92830. 390,000 compounds, 0.21% hits. AID 504327
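qHTS, 1536-well. 20nM enzyme, pH 7.5 HEPES/EDTA/Tween-20 buffer; 15 min compound preinc., RT. Start: 75uM H3(1-25), 70uM AcCoA, 50uM ThioGlo1. Read Ex340/Em540 at t=0 (autofluorescence flag) and t=20 min.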
DT40 TDP1 CPT = growth inhibition of DT40 Tdp1-/-;hTDP1 cells with camptothecin (screen for TDP1 inhibitors). chicken DT40 Tdp1-/-;hTDP1 cells + 20 nM CPT, ATP luminescence, 48 h. Potency, µM (titrated, usually from 46.2 µM), inactives show at the top dose activity change, negative = growth inhibition, hits mostly inhibitors. 420,000 compounds, 12% hits. AID 686979; also: nearly all actives have a fitted effect of over 55% in size
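Chicken DT40 Tdp1-/- cells complemented with human TDP1, 400 cells/well, exposed to compounds plus 20 nM camptothecin for at least 48 h at 37 C; viability read as ATP content by CellTiter-Glo luminescence.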
PLK1 PBD inh = inhibitors of human PLK1 polo-box domain binding; Potency, µM, for inactives: max response, negative = inhibition, usual class: inhibitors; Plk1 PBD binding of FITC phosphopeptide, fluorescence polarization; 360,000 compounds, 2.8% hits; P53350; also: series mostly up to about 57 µM; nearly all actives have a fitted effect of over 65% in size
* = called active by the depositor; u = inconclusive; x = not tested or not shown; [ ] = another dose, or the depositor's remark. Calls follow the shape of the dose curve; as a rule, active = well fitted curve in the direction sought with a large enough effect; inconclusive = small, poorly fitted or top-dose-only effect, or another doubt; inactive = no such curve, though single readings can be large; an effect the other way counts as inactive or inconclusive. % is scaled to controls: 0 for no effect and ±100 for the full control effect; potency is read from the fitted curve at half-maximal effect.

SMILES	VDR inhibitor	TDP1 inh	DT40 TDP1 no CPT	KAT2A inh	DT40 TDP1 CPT	PLK1 PBD inh
Cc1nn(C)c(C)c1S(=O)(=O)N1CCCC(C(=O)N2CCN(c3ccc(Cl)cc3)CC2)C1 (stereo not drawn)	-17.7%	0.0%	6.51µM*	-5.2%	11.6µM*	3.36µM*
Cc1noc(C)c1CSCC(=O)Oc1ccc(N(C)S(=O)(=O)c2ccccc2)cc1	-6.4%	2.5%	-9.7%	-9.5%	-8.9%	-2.8%
O=S(=O)(Nc1ncnc2scc(-c3ccc(F)cc3)c12)c1cc(F)ccc1F	-9.6%	5.0%	29.1µM*	-11.8%	u	-27.4%
CCOC(=O)c1cccnc1SCC(=O)Nc1ccc(C)cc1C	8.4%	7.8%	u	2.0%	u	x
CCOC(=O)N1CCC(NC(=O)c2cccc3c2C(=O)N(c2ccc(OC)cc2)C3)CC1	-7.3%	x	u	u	14.6µM*	-8.1%
COc1ccc(OC)c(C(=O)N2CCc3c(cnc(C)c3CNS(=O)(=O)N(C)C)C2)c1	x	x	-11.3%	x	6.4%[9.04 µM]	x
CN(C)c1ccnc2sc3c(NCC(O)CO)ncnc3c12 (stereo not drawn)	-5.3%	3.0%	u	-4.9%	-5.5%	3.1%
Cn1nc(-c2ccccc2F)c2cc(C(=O)N3CCN(c4ccccc4F)CC3)sc21	-7.4%	2.3%	7.31µM*	-11.4%	4.11µM*	x
COCCNC(=O)c1cc(-c2ccc(-c3ccccc3)cc2)nc2ccccc12	5.4%	2.6%	5.17µM*	-0.1%	11.6µM*	-2.1%
CC(C)(C)OC(=O)C[C@@H]1C/C=C\C[C@H](CC(=O)N(CCO)Cc2ccccc2)C(=O)N[C@@H](c2ccccc2)COC1=O	10.5%	3.5%	u	-2.0%	u	3.7%
O=C(/C=C/c1ccc([N+](=O)[O-])cc1)Nc1cccc(C(=O)Nc2ccccc2C(=O)O)c1	-9.1%	x	u	u	u	u
Cc1ccc(C(=O)N/C(=C/c2ccco2)C(=O)NCCc2c[nH]c3ccccc23)cc1	-29.6%	5.5%	u	2.1%	-27.3%	-1.3%
CCc1ccc(NC(=O)C(=O)NCC(c2cccnc2)N2CCN(C)CC2)cc1 (stereo not drawn)	13.5%	6.5%	u	u	-23.3%	x
Nc1nc(SCC(=O)Nc2ncc(Cl)cc2Cl)n[nH]1	-11.7%	-19.6%	-21.4%	-3.0%	-6.5%	-18.1%
COc1ccc(-c2nc(-c3ccccn3)no2)cc1	-4.5%	-2.6%	u	1.9%	14.6µM*	-20.9%
Cc1nc(NC(=O)CCc2ccccc2)sc1C	89.1µM*	7.9%	u	-19.6%	u	15µM*
CCn1c2c(c(=O)n3ncc(C(=O)N4CCN(c5ccc(Cl)cc5)CC4)c13)CN(Cc1ccc(OC)cc1)CC2	11.5%	8.9%	1.64µM*	-6.9%	2.31µM*	x
Cc1c(NC=C(C#N)C#N)c(=O)n(-c2ccccc2)n1C	-6.2%	7.4%	-15.9%	-4.3%	2.6%	-1.3%
CCCNC(=O)N(C)C[C@H]1Oc2ncc(C#CCc3ccccc3)cc2C(=O)N([C@H](C)CO)C[C@H]1C	x	x	10.3µM*	x	29.1µM*	26.7µM*
Cc1ccc(Nc2c(-c3ccc(Br)o3)nc3ccccn23)cc1	-2.1%	0.0%	u	5.4%	u	x
COc1ccc(N2CCN(C(CNC(=O)C(=O)NCc3cccnc3)c3ccco3)CC2)cc1 (stereo not drawn)	2.0%	0.0%	-3.8%	0.5%	-11.8%	-6.4%
CC(=O)OC1CC(OC(C)=O)[C@]2(C)C(CC(=O)[C@]3(C)C2CC[C@@]2(C)C(c4ccoc4)OC(=O)C4O[C@@]423)C1(C)C (stereo partly drawn)	28.2µM*	-6.8%[56.1 µM]	-12.8%	1.8%	-7.8%	x
C#CCn1c(=O)c2c(nc(/C=C/c3cccc(OC)c3)n2C)n(CCCO)c1=O	6.7%	10.8%	x	-19.7%	x	x
Cc1c(C)n(C)c2ccc(C(=O)NCc3cccc(F)c3)cc12	0.2%	7.9%	16.4µM*	-14.5%	23.1µM*	x
CCOC(=O)N1CCC(NC(=O)c2cn(-c3ccc(OC)cc3)c(=O)c3ccccc23)CC1	-0.6%	3.4%	u	-2.9%	-14.1%	-15.2%
SMILES	VDR inhibitor	TDP1 inh	DT40 TDP1 no CPT	KAT2A inh	DT40 TDP1 CPT	PLK1 PBD inh
O=C(CN1CCN(S(=O)(=O)N2CCOCC2)CC1)Nc1ccc(Cl)c(Cl)c1	-2.2%	-2.1%	16.4µM*	-6.5%	u	-6.0%
O=C(Nc1c(F)cccc1F)c1cnc(N2CCN(c3ccccn3)CC2)c2ccccc12	5.0%	1.0%	23.1µM*	-8.9%	23.1µM*	1.7%
CCc1ccc(S(=O)(=O)c2nnn3c2nc(N2CCCC(C)C2)c2cc(Cl)ccc23)cc1 (stereo not drawn)	7.2%	-2.9%	7.31µM*	-16.8%	u	x
CCCCCCC(=O)N(O)C1CC(=O)N(c2ccc(C)cc2)C1=O (stereo not drawn)	31.6µM*	7.0%	5.8µM*	2.6%	2.91µM*	26.7µM*
COc1ccccc1C(=O)Nc1nc2nc(C)c(Cc3ccccc3)c(=O)n2[nH]1	-17.3%	-2.3%	-12.0%	-19.7%	-18.2%	x
O=C(O)C1=C[C@H](c2csc3ccccc23)C[C@H](OCCCCO)O1	-13.7%	3.8%	-8.9%	-4.0%	-13.4%	-3.8%
CC(C)COc1ccc(C(=O)Nc2cccc(-c3nc4ccccc4[nH]3)c2)cc1	-8.3%	2.2%[12.3 µM]	20.6µM*	-11.3%	18.4µM*	x
COC(=O)c1ccc2nc(-c3cccc(Cl)c3)c(Cc3cccc(Cl)c3)n2c1	x	x	u	x	4.61µM*	-4.8%
COc1ccccc1C(=O)N/C(=C\c1cn(S(=O)(=O)N(C)C)c2ccccc12)C(=O)N1CCOCC1	2.9%	1.6%	u	-4.4%	u	4.6%
CC(C)CCNC(=O)CSc1nc2ccccc2s1	-2.0%	2.5%	1.3%	-10.6%	-14.9%	u
Cc1ccc(S(=O)(=O)N2CCC(C(=O)OCCOc3cccc(C)c3)CC2)cc1	-17.0%	-6.6%	1.0%	-8.1%	-4.3%	-0.1%
O=C(CCn1cnc(-c2ccccc2)c1-c1ccccc1)N/N=C/c1ccccc1O	5.6%	9.5%	4.61µM*	-7.4%	5.17µM*	u
Cn1c(NCc2ccccc2)nc2c1c(=O)n(Cc1ccc(Br)cc1)c(=O)n2C	12.8%	7.0%	u	-11.3%	u	-1.7%
COc1ccccc1Nc1nn2c(=O)c3ccc(C(=O)NCc4cccs4)cc3nc2s1	13.0%	x	16.4µM*	-6.6%	13µM*	x
COC(=O)c1nc(-c2ccc(C)cc2)oc1N(C)C	-15.8%	4.0%	-11.0%	-3.4%	-13.3%	-18.1%
CCN(C(=O)COC(=O)CCOc1ccc(C(C)(C)C)cc1)c1c(N)n(Cc2ccccc2)c(=O)[nH]c1=O	1.2%	x	3.66µM*	x	11.6µM*	-4.9%
CCc1cc(=O)oc2c3c(cc(OCC(=O)NCCN4CCOCC4)c12)OC(C)(C)CC3	-29.8%	x	u	u	-8.6%	-0.6%
CC(=O)c1ccc(NC(=O)CNc2cc(S(=O)(=O)N3CCOCC3)ccc2N2CCCC2)cc1	-9.2%	2.8%	25.9µM*	-9.2%	16.4µM*	-12.7%
O=C(N/N=C/c1ccc(N2CCOCC2)o1)c1cccc(F)c1	39.8µM*	4.4%	u	-10.7%	-20.9%	-16.2%
Cn1c(=O)c2nc(NCc3ccccc3)cnc2n(C)c1=O	-18.2%	0.0%	13µM*	-5.7%	u	-8.7%
O=C(OCC1CCCO1)c1ccc2c(c1)N(Cc1ccc(F)cc1)C(=O)c1ccccc1S2(=O)=O (stereo not drawn)	-1.7%	-5.3%	-12.7%	-13.9%	-22.8%	x
Cc1ccc(S(=O)(=O)CCc2nnc(N)s2)cc1C	-9.2%	1.1%	-4.0%	-5.4%	-3.2%	1.8%
